Bcl-xL primary – Bcl-xL (human) inhibition. inhibition, % at 10.9 µM. 320,000 tested, 0.7% active. Q07817. GST-Bcl-xL / FITC-Bim BH3 peptide fluorescence polarization;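 active = inhibition above the mean of all tested compounds plus 3 SD, cutoff set per campaign, cut at about 30% in these data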;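 note: inhibitors lower millipolarization by displacing the labeled peptide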
Mcl1-Bid inh – Mcl-1/Bid interaction inhibition. TR-FRET Mcl-1/Bid-Dy647 peptide binding, 1536-well. Q07820. inhibition, % at 21.7 µM. 220,000 tested, 0.97% active;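 active = compounds that cut the binding signal by more than half at the single screening dose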;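 note: His-tagged Mcl-1 with europium anti-His antibody binding Bid BH3 peptide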
GLD-1 TGE inh – GLD-1-TGE RNA interaction inhibition (C. elegans) | Q17339 | purified GLD-1 + fluorescein TGE RNA, fluorescence polarization | inhibition, % at 5.96 µM | 320,000 tested, 0.44% active | AID 2280;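 active = percent inhibition above a per-plate cutoff, the plate mean of test compounds plus 3 SD, cut at about 30% in these data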
Target sequence (Q17339 whole entry, looked up): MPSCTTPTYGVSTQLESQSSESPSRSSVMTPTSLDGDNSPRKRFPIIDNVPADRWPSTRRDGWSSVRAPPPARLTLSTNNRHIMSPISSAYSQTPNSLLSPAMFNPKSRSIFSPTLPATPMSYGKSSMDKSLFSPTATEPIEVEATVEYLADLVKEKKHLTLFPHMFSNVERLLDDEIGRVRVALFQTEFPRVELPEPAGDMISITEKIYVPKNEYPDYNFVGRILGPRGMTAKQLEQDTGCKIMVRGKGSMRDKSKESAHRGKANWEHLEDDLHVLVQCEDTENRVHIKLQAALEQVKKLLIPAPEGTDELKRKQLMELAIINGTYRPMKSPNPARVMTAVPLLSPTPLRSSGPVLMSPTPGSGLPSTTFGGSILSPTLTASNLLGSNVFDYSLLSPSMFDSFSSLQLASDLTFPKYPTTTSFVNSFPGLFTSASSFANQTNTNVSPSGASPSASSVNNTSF
Bim-Mcl-1 – human Bim-Mcl-1 interaction inhibition; inhibition, % at 10 µM; AID 1009; Bead-based flow cytometry, Bim peptide-Mcl-1 binding; Q07820; 190,000 tested, 0.1% active; in the data active = inhibition above about 40%
MCL1 BIM primary – MCL1-BIM-BH3 interaction inhibition (human) | Q07820 | GST-MCL1 / FITC-Bim-BH3 fluorescence polarization | inhibition, % at 10.9 µM | 320,000 tested, 0.68% active;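 active = inhibition above the mean inhibition of all tested compounds plus 3 SD, set per campaign, cut at about 40% in these data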;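 note: higher means more loss of mP so more displacement of Bim peptide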
Mcl1-Noxa inh – disrupts binding of human Mcl-1 to Noxa peptide; 220,000 tested, 1.5% active; AID 1022; TR-FRET Mcl-1/Noxa peptide binding, 2 h; Q07820; inhibition, % at 21.7 µM;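 active = compounds that cut the protein-peptide binding signal by more than 50% relative to plate controls in a single-dose test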;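 note: His-tagged Mcl-1 with rhodamine Noxa BH3 peptide and terbium anti-His antibody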
A number is an active result; 0 = inactive; - = not tested or not shown. In the library only some 2.3% were active in any assay of this set; here they are far more common.

SMILES	Bcl-xL primary	Mcl1-Bid inh	GLD-1 TGE inh	Bim-Mcl-1	MCL1 BIM primary	Mcl1-Noxa inh
Cc1c(C)n(Cc2ccccc2)c2ncnc(NCCCN(C)C)c12	0	-	0	-	0	-
O=C(CN1CCN(c2ccc(O)cc2)CC1)Nc1cc(S(=O)(=O)N2CCCCC2)ccc1Cl	0	0	0	0	0	69
CC1=C(CCN2CCN(C3CCCC3)C(CCO)C2)C(C)(C)CCC1 (stereo unspecified)	0	0	0	0	0	0
COc1ccc(OC)c(S(=O)(=O)NCCCN2CCCC2=O)c1	0	-	0	-	0	-
CCOC(=O)c1sc2nc(N3CCOCC3)c3c(c2c1N)CCCC3	0	0	0	0	0	0
CCOc1ccc(NC(=S)NN2C(C)CCCC2C)cc1 (stereo unspecified)	0	57	0	0	0	0
COc1cc(C2C(C#N)=C(N)Oc3c2ccc2ccccc32)ccc1OCC(=O)Nc1cccc(C)c1 (stereo unspecified)	0	0	0	0	0	0
CN(C(=O)COC(=O)Cc1c(Cl)cccc1Cl)c1c(N)n(Cc2ccccc2)c(=O)[nH]c1=O	0	-	0	-	0	-
Cc1ccccc1C(=O)N/N=C/c1ccsc1C	0	0	0	0	0	0
c1coc(-c2nc3c4c5c(sc4ncn3n2)CCCC5)c1	0	97	0	0	0	0
CS(=O)(=O)/C(C#N)=C/c1cccn1S(=O)(=O)c1ccccc1	0	-	0	-	0	-
CCc1nnc(NS(=O)(=O)c2ccc(NC(=S)NC(=O)/C=C/c3ccc(C(C)C)cc3)cc2)s1	0	100	0	0	0	-
COc1ccc(C(=O)NNC(=O)CN2CCC(n3nnc4cc(C(F)(F)F)ccc43)CC2)cc1	0	0	0	0	0	52
N#CC1=C(N)N(c2ccccc2)C(c2ccccc2)C1(C#N)C#N (stereo unspecified)	0	-	0	0	0	-
COc1cccc(/C=N/NC(=O)C(=O)N/N=C/c2cccc(OC)c2O)c1O	-	0	-	0	-	59.4
CCOC(=O)CCNC(=O)Nc1ccc2nc(C)n(Cc3cccc(Cl)c3)c(=O)c2c1	0	0	0	0	0	0
CCOc1ccccc1OCc1nn2c(-c3ccc(C)cc3)nnc2s1	0	0	0	0	0	0
O=C(CCSCc1ccccc1Cl)NCc1ccco1	0	0	0	0	0	0
Cc1cccc2c3nc4ccccc4nc3n(C)c12	49	-	0	-	40	-
O=C(NCCN1CCOCC1)c1cc(Cl)ccc1[N+](=O)[O-]	0	0	0	73.0	0	0
CCC(C)NC(=O)COC(=O)c1csc2c1CCCC2 (stereo unspecified)	0	0	0	0	0	0
COc1ccc(NC(=O)COC(=O)Cn2nnc3ccccc32)cc1	0	0	0	0	0	0
COc1ccc(N2CCN(C(=O)c3ccc(CSc4ccccc4)cc3)CC2)cc1	0	0	0	0	0	96
O=C(Cc1cccs1)Nc1ccc(S(=O)(=O)N2CCCC2)cc1	0	0	0	0	0	63
CC1(OC(=O)C2CCCC2)C(=O)C=C2C=C(c3ccsc3)N(C3CCCCC3)C=C2C1=O (stereo unspecified)	30.2	0	0	-	0	0
SMILES	Bcl-xL primary	Mcl1-Bid inh	GLD-1 TGE inh	Bim-Mcl-1	MCL1 BIM primary	Mcl1-Noxa inh
CC1(OC(=O)c2cnc3ccccc3n2)C(=O)C=C2C=C(c3ccc(C#N)cc3)OC=C2C1=O (stereo unspecified)	0	-	47	-	0	-
Cc1c(Cl)cnc(NC(=O)COC(=O)c2cccc(S(=O)(=O)N3c4ccccc4CC3C)c2)c1Cl (stereo unspecified)	0	0	0	0	0	0
O=S(=O)(c1ccc2ccccc2c1)N1CCN(C(=S)Nc2ccccc2F)CC1	0	0	0	-	0	0
COc1ccc2[nH]c(=O)c(CNc3cccc(C)c3)cc2c1	0	0	0	0	0	51
O=C(Nc1ccc(N2CCCC2)c(Cl)c1)c1ccc([N+](=O)[O-])o1	-	0	-	0	-	59
CCC1(CC)NC(=O)N(CC(=O)Nc2sc3c(c2C(N)=O)CCC3)C1=O	0	0	0	0	0	72.8
O=C(NCC(=O)N(CC1CCCO1)C1(C(=O)NC2CCCC2)CCCCC1)c1ccccc1 (stereo unspecified)	0	0	0	0	0	0
Brc1ccc(C2Nc3cccc4cccc(c34)N2)s1	0	0	0	0	0	100
O=c1[nH]cc(-c2ccccc2)c(=O)[nH]1	0	0	0	-	0	0
O=C(COc1ccccc1Cl)N1CCN(c2ccc([N+](=O)[O-])c(N3CCOCC3)c2)CC1	0	0	0	0	0	0
CC(C)(C)CNC(=O)c1cccc2c1C(=O)c1ccc(N3CCCC3)cc1S2(=O)=O	-	-	31.6	-	-	-
O=C(c1ccccc1)N1CCN(C2CC3CCC2C3)CC1 (stereo unspecified)	0	57	0	0	0	0
Cc1cc(NC(=O)CN2CCCCCCC2)no1	0	64	0	0	0	0
CCOc1ccc(Cl)cc1/C=N/O	0	0	0	0	0	0
CN(CC(=O)Nc1cccnc1)S(=O)(=O)c1ccccc1	0	64	0	0	0	0
CC(C)(C)c1ccc(OCc2nnc(SCC(N)=O)n2N)cc1	0	0	0	0	0	0
O=C(NC1CCNCC1)C1CCCCC1	0	-	0	-	0	-
O=C(O)c1ccccc1C(=O)N1N=C2/C(=C/c3cccc([N+](=O)[O-])c3)CCCC2C1c1cccc([N+](=O)[O-])c1 (stereo unspecified)	0	0	0	0	0	0
CN(C)c1oc(-c2ccccc2Cl)nc1P(=O)(c1ccccc1)c1ccccc1	0	0	0	0	0	64
Cc1ccc(-c2csc(NC(=O)c3ccno3)n2)cc1	0	0	0	0	0	56
O=C(N/N=C/c1c(O)n(Cc2ccccc2)c(=O)c2ccccc12)c1cccnc1	0	0	0	0	0	0
Cc1nnc(SCC(=O)NCC2CCCO2)n1-c1ccccc1 (stereo unspecified)	0	0	0	0	0	0
CN(C)C(=O)CSc1nnc([C@H](Cc2ccccc2)NC(=O)OC(C)(C)C)o1	0	0	0	-	0	0
Cc1nn(CCOc2ccccc2)c(=O)n1-c1ccc(Cl)cc1	0	0	0	0	0	0
NC(=O)c1ccsc1NC(=O)COC(=O)/C=C/c1ccc([N+](=O)[O-])cc1	0	0	0	-	0	79
SMILES	Bcl-xL primary	Mcl1-Bid inh	GLD-1 TGE inh	Bim-Mcl-1	MCL1 BIM primary	Mcl1-Noxa inh
Cc1nc2sc(C(c3cccs3)N3CCOCC3)c(O)n2n1 (stereo unspecified)	0	76	0	0	0	0
CCOC(=O)c1cc(C#N)c(SCC(N)=O)[nH]c1=O	38.4	0	0	-	0	0
CC1=Nc2cc(C(=O)O)ccc2Sc2ccc(Br)cc21	0	0	0	0	0	57
O=[N+]([O-])c1cccc(-c2ccc(C(=S)N3CCOCC3)o2)c1	0	0	0	0	0	0
COc1cc2c(cc1OC)-c1cc(NCc3ccccn3)nc(=O)n1CC2	0	98	0	0	0	0
CCOC(=O)C1CCCN(Cc2ccccc2OCC)C1 (stereo unspecified)	0	98	0	0	0	0
COc1ccc(N2CCN(C(CNC(=O)c3cccc(Cl)c3)c3cccnc3)CC2)cc1 (stereo unspecified)	0	0	0	0	0	0

Assay outcomes: PubChem BioAssay, several laboratories
